Bioassay records deposited in PubChem by National Center for Advancing Translational Sciences (NCATS).
In the library only some 6.5% were active in any assay of this set; here they are far more common.
HT1080 IDH1KD tx = HT-1080 IDH1 knockdown cell toxicity (counter line). Potency, µM (series often up to 46.1 µM), hits mostly cytotoxic. HT-1080 IDH1 knockdown viability, ATP luminescence, 48 h. 360,000 compounds, 2% hits
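% activity derives from luminescence (CellTiter-Glo), normalised to DMSO and no-cell wells. HT-1080-IDH1KD cells, 750/well, had 48 h compound exposure at 37 °C.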
Giardia kill = kills Giardia lamblia; Giardia lamblia trophozoite viability; activity change, % at 7.66 µM, hits read low; 340,000 compounds, 0.15% hits; in the data active means activity change below about -80%; inconclusive means between about -30% and that limit;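 further: parasites exposed to compound for two days anaerobically before the ATP read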
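ATP-content bioluminescence gauges trophozoite survival. Cells (100/well) receive compound and incubate anaerobically for 48 hrs at 37 deg C; detection reagent follows for 15-30 min at room temperature.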
HT1080NT lethal = kills 2HG-producing HT-1080-NT fibrosarcoma cells; HT-1080-NT fibrosarcoma viability, CellTiter-Glo ATP luminescence, 48 h; Potency, µM (highest dose often 46.1 µM), most hits filed as cytotoxic; 360,000 compounds, 1.6% hits; AID 686970;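 further: NT is the 2HG producing partner of a matched IDH1 knockdown line; nearly all actives have a fitted effect of over 55% in size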
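Luminescent CellTiter-Glo readout after 48 hours of compound exposure at 37 degrees C defined viability of HT-1080-NT cells. Activity was normalized to DMSO wells and cell-free media wells; concentration-response curves were fitted and assigned curve classes.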
TGFb inhibitor = TGF-b pathway inhibition. Potency, µM (doses to about 46.1 µM), most hits filed as inhibitors. AID 588855. HepG2 CAGA-GFP TGF-b/SMAD3 reporter, GFP fluorescence, 18 h; TGF-beta stimulated, 500 pg/mL final. 410,000 compounds, 1.2% hits; further: nearly all actives have a fitted effect of over 65% in size
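HEPG2 CAGA-GFP cells (1000/well, DMEM with 1% FBS) were pre-incubated 2 h at 37 degrees C, given compound by pin tool, then stimulated with TGF-beta at 500 pg/mL final for 18 h before per-cell GFP fluorescence imaging.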
IL1B secr inh = inflammasome signaling inhibition, IL-1 beta readout | THP-1 LPS/ATP IL-1B secretion, AlphaLISA, 16 h; active compounds read low | activity change, % at 57.5 µM | 360,000 compounds, 4.7% hits | AID 743279; in the data active means activity change below about -50%; inconclusive means mostly about -30% to -49%
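Secreted IL-1B measured by AlphaLISA bead assay after 16 h compound exposure of THP-1 cells; compounds (final up to 57.5 uM) added 1 h before LPS (250 ng/mL) and ATP (1.25 mM) stimulation; lower signal means less secretion.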
HepG2 viability = counter-screen for TGF-b inhibitors: cytotoxicity in HepG2 cells; HepG2 CAGA-GFP viability, ATP luminescence, 18 h; Potency, µM (titrated, usually from 46.1 µM), most hits filed as cytotoxic; 410,000 compounds, 0.76% hits; AID 588856
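HepG2 CAGA-GFP cells (1000/well, DMEM with 1% FBS) received compound, then TGF-beta at 500 pg/mL final, and were incubated 18 hours at 37 degrees C. Viability was read by CellTiter-Glo luminescence. Media-only wells were set as complete cell-killing and DMSO as no toxicity.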
Numbers stand for hits. Unless noted, the call rests on the fitted dose curve; in most records, active means well fitted curve in the direction sought with a large enough effect; inconclusive means small, poorly fitted or top-dose-only effect, or another doubt; inactive means no such curve, though single readings can be large; an effect the other way counts as inactive or inconclusive.

`Cc1c(C(=O)N2CCOCC2)sc(NC(=O)CCl)c1C#N` gave HT1080 IDH1KD tx 12µM, Giardia kill inactive, HT1080NT lethal 13µM, TGFb inhibitor inactive, IL1B secr inh inactive and HepG2 viability inactive.
O=S(=O)(Nc1cc(Br)cc2cccnc12)c1ccccc1 was read as Giardia kill inactive, TGFb inhibitor 8.9µM and HepG2 viability inactive.
Screening CCn1cc(C(=O)NCc2cccc(F)c2)c(=O)c2cc(F)c(N3CCN(C(=O)c4ccco4)CC3)cc21 returned HT1080 IDH1KD tx 23µM, Giardia kill inactive, HT1080NT lethal 13µM, TGFb inhibitor inactive, IL1B secr inh -54 and HepG2 viability inactive.
For COc1cc2c(cc1OC)CN(C(=O)/C=C/c1cccs1)CC2 the results were HT1080 IDH1KD tx 4.1µM, Giardia kill inactive, HT1080NT lethal 7.3µM, TGFb inhibitor inactive, IL1B secr inh inactive and HepG2 viability inactive.
O=C(Nc1nccs1)c1c(O)c2c([nH]c1=O)CCCC2 was read as HT1080 IDH1KD tx inactive, Giardia kill inactive, HT1080NT lethal inactive, TGFb inhibitor inactive, IL1B secr inh inactive and HepG2 viability inactive.
For O=C(CN(c1ccccc1Cl)S(=O)(=O)c1ccccc1)NC1CC2CCC1C2 (stereo not given) the results were HT1080 IDH1KD tx inactive, HT1080NT lethal inactive, TGFb inhibitor inactive, IL1B secr inh inactive and HepG2 viability inactive.
O=[N+]([O-])c1cc2cccnc2c2ncccc12 was read as HT1080 IDH1KD tx inconclusive, Giardia kill -88, HT1080NT lethal inconclusive, TGFb inhibitor inconclusive, IL1B secr inh inactive and HepG2 viability inactive.
For O=C1/C(=C/c2ccccc2F)SC(=S)N1CCC(=O)N1CCCCC1CCO (stereo not given) the results were HT1080 IDH1KD tx inconclusive, Giardia kill inactive, HT1080NT lethal inactive, TGFb inhibitor inconclusive, IL1B secr inh -99 and HepG2 viability inactive.
Screening O=C(NCc1cn(-c2ccccc2)nc1-c1ccc(F)cc1)c1cccc([N+](=O)[O-])c1 returned HT1080 IDH1KD tx inactive, Giardia kill inactive, HT1080NT lethal inactive, TGFb inhibitor inactive, IL1B secr inh -75.4 and HepG2 viability inactive.
Screening O=C(CN1CCOCC1)N1CCN(c2nnc(-c3ccccc3)c3ccccc23)CC1 returned HT1080 IDH1KD tx inactive, Giardia kill inactive, HT1080NT lethal inactive, TGFb inhibitor inactive, IL1B secr inh inactive and HepG2 viability inactive.
Screening Cc1ccc(CNC(=O)CN(c2ccc(C(C)C)cc2)S(=O)(=O)c2c(C)n[nH]c2C)cc1 returned TGFb inhibitor 11.2µM and HepG2 viability inactive.
For O=S(=O)(/N=C(\Sc1ccccc1)c1ccccc1)c1ccc(Cl)cc1 the results were HT1080 IDH1KD tx inactive, Giardia kill inactive, HT1080NT lethal inactive, TGFb inhibitor inactive, IL1B secr inh -52.6 and HepG2 viability inactive.
CN(C)c1nc(C(=O)OCCO)nc(N(C)C)n1 was read as HT1080 IDH1KD tx inactive, Giardia kill inactive, HT1080NT lethal inactive, TGFb inhibitor inconclusive, IL1B secr inh inactive and HepG2 viability inactive.
Screening CC(C)(C)C(=O)/C=C/Nc1ccccc1O returned HT1080 IDH1KD tx 13µM, Giardia kill inactive, HT1080NT lethal inconclusive, TGFb inhibitor inactive, IL1B secr inh inactive and HepG2 viability inactive.
`CC(=O)N1CCN(C(=O)c2[nH]c(C(F)(F)F)nc2-c2ccccc2)CC1` gave HT1080 IDH1KD tx inactive, HT1080NT lethal inactive, TGFb inhibitor inconclusive, IL1B secr inh inactive and HepG2 viability inactive.
Screening CSc1ccccc1CNc1nc(NCC2CC2)nc2ccsc12 returned HT1080 IDH1KD tx 21µM, HT1080NT lethal 18µM, TGFb inhibitor 16µM, IL1B secr inh -106 and HepG2 viability 11µM.
Screening COc1ccc(N(CC(=O)Nc2cccc(C)c2)S(=O)(=O)c2c(C)n[nH]c2C)cc1 returned HT1080 IDH1KD tx inactive, Giardia kill inactive, HT1080NT lethal inactive, TGFb inhibitor inactive, IL1B secr inh inactive and HepG2 viability inactive.
O=C(Nc1ccnn1C1CCN(C/C=C/c2ccccc2)CC1)c1ccccc1 was read as HT1080 IDH1KD tx inactive, Giardia kill inactive, HT1080NT lethal inactive, TGFb inhibitor inactive, IL1B secr inh inconclusive and HepG2 viability inactive.
`Fc1ccc(-n2ncc3c(N4CCCCCC4)ncnc32)cc1` gave TGFb inhibitor inactive and HepG2 viability inactive.
C=CCS(=O)(=O)c1nc2ccccc2s1 was read as HT1080 IDH1KD tx inactive, Giardia kill inactive, HT1080NT lethal inactive, TGFb inhibitor 17.8µM, IL1B secr inh -115.0 and HepG2 viability 10µM.
Screening COc1ccccc1OCC(=O)NNC(=O)Nc1ccc(Cl)cc1 returned HT1080 IDH1KD tx 5.8µM, Giardia kill inactive, HT1080NT lethal 18.4µM, TGFb inhibitor inactive, IL1B secr inh inactive and HepG2 viability inactive.
Screening O=C(O)CNc1ncccc1[N+](=O)[O-] returned HT1080 IDH1KD tx inactive, Giardia kill inactive, HT1080NT lethal inactive, TGFb inhibitor inactive, IL1B secr inh inactive and HepG2 viability inactive.
`Cc1cc(=O)[nH]c(SCC(=O)Nc2cc(S(=O)(=O)N3CCCC3)ccc2Cl)n1` gave HT1080 IDH1KD tx inactive, Giardia kill inactive, HT1080NT lethal inactive, TGFb inhibitor inactive, IL1B secr inh inactive and HepG2 viability inactive.
CCCCCCCCCCCCCCCCn1cc[n+](C)c1 was read as HT1080 IDH1KD tx 21µM, Giardia kill inconclusive, HT1080NT lethal 16µM, TGFb inhibitor 11µM, IL1B secr inh -96 and HepG2 viability inactive.
CCOC(=O)/C(=N/Nc1ccc(OC)cc1)N1CCCc2ccccc21 was read as HT1080 IDH1KD tx inactive, Giardia kill inactive, HT1080NT lethal inactive, TGFb inhibitor inactive, IL1B secr inh -53 and HepG2 viability inactive.
COc1cc(C2c3c(-c4cc(Cl)c(C)cc4O)n[nH]c3C(=O)N2Cc2cccnc2)ccc1O (stereo not given) was read as HT1080 IDH1KD tx inactive, Giardia kill inactive, HT1080NT lethal inactive, TGFb inhibitor inactive, IL1B secr inh -59 and HepG2 viability inactive.
Screening COc1ccc(C(=O)N2C=Cc3ccccc3C2C#N)cc1 (stereo not given) returned HT1080 IDH1KD tx inactive, HT1080NT lethal inactive, TGFb inhibitor inactive, IL1B secr inh inactive and HepG2 viability inactive.
O=C1/C(=C/c2ccccc2)CN(C(=O)CCN2CCOCC2)C/C1=C\c1ccccc1 was read as HT1080 IDH1KD tx inconclusive, Giardia kill inactive, HT1080NT lethal inconclusive, TGFb inhibitor 2.2µM, IL1B secr inh -101 and HepG2 viability 16µM.
